± gives the standard deviation.
System: OVCAR-3-derived ovarian cancer stem-like cells (spheroids)
Assay: cell growth relative to untreated control; higher = more growth (less inhibition)
Conditions: 2.29 µM; 96 h
How it was run: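 OVCAR-3 spheroid-derived stem-like cells were trypsin-dissociated, seeded at 50,000 cells/mL in stem cell medium in ultra-low attachment 96-well plates and preincubated 24 h. Compounds were then added at 2.29 uM for 96 h at 37°C, 5% CO2, in 4 replicate wells. Viability was read as TOX8 resazurin fluorescence (ex 560/em 590 nm) after 4 h. Percent growth was calculated relative to untreated wells after blank subtraction and Grubbs outlier removal.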

Q: With `CC12CCC3C(CCC4CC(OC(=O)Cc5ccc(N(CCCl)CCCl)cc5)CCC43C)C1CCC(=O)N2` (stereo not given) as the compound, how does the cell growth read?
A: The cell growth was 52.8 ± 15%.

Q: With `CC[C@@]1(O)C[C@H](O[C@H]2C[C@H](N(C)C)[C@H](O[C@H]3C[C@@H]4O[C@H]5CC(=O)[C@H](C)O[C@H]5O[C@@H]4[C@H](C)O3)[C@H](C)O2)c2c(cc3c(c2O)C(=O)c2c(O)ccc(O)c2C3=O)[C@H]1C(=O)OC` as the compound, how does the cell growth read?
A: Its cell growth is 11 ± 3.4%.

Q: For `CC1=C[C@H]2O[C@@H]3[C@H](O)[C@@H](O)[C@@](C)([C@@]2(CO)CC1)[C@]31CO1`, which cell growth is on record?
A: The cell growth was 36 ± 10%.

Q: `CC(O)CCC(=O)c1ccoc1` (stereo not given) was tested. Which cell growth did it give?
A: The cell growth was 99 ± 17%.

Q: How did the cell growth turn out when `C[N+](C)(C)CC1CCCC1=O` (stereo not given) was run?
A: Its cell growth is 95.5 ± 20%.

Q: `CO[C@@H](/C(C)=C/C=C/C(C)=C/c1coc(C)n1)[C@@H](C)[C@@H]1C[C@H](O)[C@@]2(C)O[C@@H]2/C=C/[C@@H](C)[C@H]2C[C@H](CC(=O)O2)C[C@@H]2O[C@H]2C(=O)O1` was tested. Which cell growth did it give?
A: The cell growth was 40.6 ± 7.4%.

Q: Which cell growth does the source give for `C[C@@H]1C[C@H]2CC[C@H](O2)[C@H](C)C(=O)O[C@@H](C)C[C@@H]2CC[C@@H](O2)[C@@H](C)C(=O)O[C@H](C)C[C@H]2CC[C@H](O2)[C@H](C)C(=O)O[C@@H](C)C[C@@H]2CC[C@@H](O2)[C@@H](C)C(=O)O1` here?
A: The cell growth was 31.3 ± 6%.

Q: With `CC1=CC23C(COC(=O)C24CO4)C(C(=O)O)=CC3C1C.NCc1ccccc1` (stereo not given) as the compound, how does the cell growth read?
A: The cell growth was 74.5 ± 29%.

Q: For `CC(C)OP(=O)(OC(C)C)C(N(C)C)P(=O)(OC(C)C)OC(C)C.[Cl][Sn]([Cl])([Cl])[c]1ccccc1`, which cell growth is on record?
A: Its cell growth is 62.2 ± 17%.

Q: For `C[n+]1cc2cc(O)c(O)cc2c2ccc3cc(O)c(O)cc3c21.c1ccncc1`, which cell growth is on record?
A: Its cell growth is 91.8 ± 23%.
